Growth data for 29 compounds are collected here from PubChem BioAssay (NCI).

About 83,000 compounds went through this panel and 20% of them were active in at least one assay; those are over-represented in the sample as a whole.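 Each cell line was grown in a 96-well plate and treated with one concentration of compound for 48 hours. Values below 10 were considered active.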 Values without a mark were called inactive. Calls of active or inactive are those of the source.

The test system of the assay is HL-60(TB) leukemia. The assay can be described thus: NCI-60 one-dose screen, 48 h (100 = growth as untreated, 0 = no growth, -100 = all killed). Particulars: 10 µM unless noted.
For the compound `Cc1sc2nc3c4ccccc4c(NCCCN(C)C)nn3c(=O)c2c1C`, the growth was -71% (active). To `Cc1ncc(C(=O)Nc2ccc(CN3CCN(C)CC3)c(C(F)(F)F)c2)cc1C#Cc1cncc2ncccc12` belongs 41.7%.

Regarding `CC(C)(C)CC(C)(C)Nc1c(-c2c(O)c3ccccc3oc2=O)nc2sc3ccccc3n12`, the growth was 21.6%. To `CCCCCCCCCCCCOC(=N)N(C)C` belongs 91.9%. For `COC(=O)[C@H](Cc1cn(C)cn1)NC(=O)[C@H](CC(C)C)NC(=O)Nc1cc(C(F)(F)F)cc(C(F)(F)F)c1` the value was -72.6% [100 µM] (active). For `COc1ccc(/C(=C\c2ccccc2)C(=O)O)cc1OC` the value was 112%. As for `N#Cc1ccc(-n2cnc(NC(=O)[C@H]3CCN(C#N)C3)c2)cc1`, the growth was -20.8% (active).

Regarding `O=S(Nc1ccccc1)c1ccc(Cl)cc1` (centres undefined), the growth is 90.8%.

Regarding `O=C(CSc1nnc(Cc2ccccc2Nc2c(Cl)cccc2Cl)n1-c1ccccc1)N1N=C(c2ccc3ccccc3c2)CC1c1ccc(Cl)cc1` (centres undefined), the growth is 98%.

On to `Cc1ccc(C(=O)N/N=C/c2cccc([N+](=O)[O-])c2)cn1`, for which the growth was 74%. For `CCCCCCCCCCCCCCCCOc1ccccc1NC(=O)CC(C)=O` the value was 98%. For `O=C1OC2C(I)C3CC2C1C3c1ccccc1` (centres undefined) the value was 85.7%. For `C/C(=N/N=C(N)N)c1ccc(N)cc1` the value was 60.1%.

In the case of `NC(=O)c1cccc(-c2ccc(S(=O)(=O)Nc3ccc4c(c3)N(C(=O)C3CC3)CCC4)cc2)c1`, the growth is 1.43% (active). `O=S(=O)(Cc1ccccc1)c1nc2ccccc2s1`: the growth was 16.9%. On to `CCOC(=O)c1sc(NC(=O)COc2cccc(/C=C3\CCc4cc(OC)ccc4C3=O)c2)nc1C`, for which the growth is -52.9% (active). With `CN(C)CCCC1(c2ccc(F)cc2)OCc2cc(-c3csc4ccccc34)ccc21` (centres undefined), the growth is -52.1% (active). For `CCOC(=O)Oc1c(OC)cc(C(=O)O[C@@H]2C[C@@H]3CN4CCc5c([nH]c6cc(OC)ccc56)[C@H]4C[C@@H]3[C@H](C(=O)OC)[C@H]2OC)cc1OC` the value was -27.7% (active); for `CCOc1ccc(-n2nc(C(=O)Nc3ccccc3)nc2-c2cc(OC)c(OC)c(OC)c2)cc1`, 32.9%. To `COc1cc(C2C(C#N)=C(N)OC3=C2C(=O)c2ccccc2C3=O)cc(OC)c1O` (centres undefined) belongs 90.9%; to `O=C(O)c1ccc(Cl)cc1Nc1ccc(F)cc1`, 90.2%. For `Cc1ccc(-c2csc(NC(=O)c3ccccc3CN3C(=O)c4ccccc4C3=O)n2)cc1` the value was 95.3%; for `CN1C/C=C\CCOc2cccc(c2)-c2ccnc(n2)Nc2cccc(c2)C1`, -51.9% (active); for `CCN(CC)c1ccc(-c2cc(-c3cc(OC)c(OC)c(OC)c3)nc(N3CCOCC3)c2C#N)cc1`, -43.4% (active). Take `O=C(Nc1ccc2c(c1)C(=O)c1ccccc1-2)c1ccccc1`: the growth was 101%.

On to `CCCCCCCCCCCCCCCCCCOc1ccc(CC(=O)OCC[N+]2(C)CCCC2)cc1`, for which the growth is 101%. For `Cc1c(Cl)cccc1NC(=O)c1sc2nc3c(cc2c1N)COCC3` the value was 2.35% (active); for `COc1ncnc2[nH]cc(CN3CCN(c4ccc(F)cc4)CC3)c12`, 101%; for `O=C(N(c1ccccc1)c1ccccc1)n1ccc2nc(Cl)nc(Cl)c21`, 49.5%.
